This passage reports growth inhibition, inhibition and outcome results from PubChem BioAssay.

Molecules are shown by their SMILES. Values without a mark were called inactive. For some assays here: Measured potencies and affinities stand elsewhere. The source made the active and inactive calls. Unless noted, no rule for the calls is given here.

Test [1] in a line: antimalarial activity against Dd2 strain (AID 2302;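 active = growth inhibition above 50% at the single 2 µM test dose, taken to imply half-maximal potency below 2 µM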;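 also: 0% = DMSO untreated growth and 100% = chloroquine plus artemisinin killed control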). Conditions: P. falciparum Dd2 in RBCs, LDH growth readout, 72 h; at 2 µM; active compounds read high.
The nature of test [2]: HepG2 cytotoxicity, primary screen, cytotoxicity control for P. falciparum antimalarial project, cell-based, ATP luminescence (AID 2303;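 active = inhibition above 50%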;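 also: 0% = DMSO wells and 100% = digitonin-killed cells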). The note with it: HepG2 viability, 24-48 h, at 10 µM, active compounds read high.
In test [3] the target is L-lactate dehydrogenase (Plasmodium falciparum (isolate CDC / Honduras)) (UniProt Q27743). The test is described as follows: PfLDH activity inhibition – cell lysate, 3D7 strain, counter-screen for P. falciparum growth inhibition project (AID 2304).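 Also: 0% = vehicle and 100% = reference inhibitor.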 The note with it: P. falciparum 3D7 crude extract, LDH APAD/NBT absorbance; at 2 µM; active compounds read high. In general terms: The purpose of a counterscreen is to sort out artefacts and off-target activity.

Test [4] can be described thus: inhibition of 3D7 malaria parasite growth – strain 3D7 (AID 2306).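 Also: 0% = DMSO wells and 100% = chloroquine plus artemisinin control wells.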 Conditions: P. falciparum 3D7 erythrocytic growth, LDH absorbance, 72 h; at 2 µM; active compounds read high.
The target in test [5] is Calcium-dependent protein kinase 1 (Plasmodium falciparum (isolate 3D7)) (UniProt P62344). The test is described as follows: PfCDPK1 kinase inhibitors, biochemical, TCAMS library (AID 1159585; cut-off not given, nearly all actives have IC50 up to about 0.98 µM;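 also: inhibitors leave more ATP so luminescence rises with inhibition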). Conditions: recombinant PfCDPK1, Kinase-Glo ATP depletion luminescence.
In test [6] the target is Plasmodium falciparum protein kinase 6 (PK6, PF3D7_1337100) (UniProt Q8IDW1). The test is described as follows: PfPK6 kinase inhibitors, biochemical, TCAMS library (AID 1159586). Conditions: recombinant PfPK6, Kinase-Glo ATP depletion luminescence. For orientation: Kinase-Glo reads ATP consumption through a luciferase reaction.
Test [7] addresses Protein kinase 7 (PK7), Plasmodium falciparum 3D7 (PF3D7_0213400) (UniProt Q7YTF7). The test is described as follows: inhibition of Plasmodium PK7 catalytic activity – biochemical, TCAMS antimalarial set, Kinase-Glo luminescence (AID 1159587). The note with it: recombinant PfPK7, Kinase-Glo ATP depletion luminescence.
Test [8] deals with Calcium-dependent protein kinase 4 (Plasmodium falciparum (isolate 3D7)) (UniProt Q8IBS5). Briefly: PfCDPK4 kinase inhibitors, biochemical, TCAMS library (AID 1159588; cut-off not given, nearly all actives have IC50 up to about 0.91 µM). The note with it: recombinant PfCDPK4, Kinase-Glo ATP depletion luminescence.
Chain of Calcium-dependent protein kinase 4 (Plasmodium falciparum (isolate 3D7)) (Q8IBS5 whole entry, looked up): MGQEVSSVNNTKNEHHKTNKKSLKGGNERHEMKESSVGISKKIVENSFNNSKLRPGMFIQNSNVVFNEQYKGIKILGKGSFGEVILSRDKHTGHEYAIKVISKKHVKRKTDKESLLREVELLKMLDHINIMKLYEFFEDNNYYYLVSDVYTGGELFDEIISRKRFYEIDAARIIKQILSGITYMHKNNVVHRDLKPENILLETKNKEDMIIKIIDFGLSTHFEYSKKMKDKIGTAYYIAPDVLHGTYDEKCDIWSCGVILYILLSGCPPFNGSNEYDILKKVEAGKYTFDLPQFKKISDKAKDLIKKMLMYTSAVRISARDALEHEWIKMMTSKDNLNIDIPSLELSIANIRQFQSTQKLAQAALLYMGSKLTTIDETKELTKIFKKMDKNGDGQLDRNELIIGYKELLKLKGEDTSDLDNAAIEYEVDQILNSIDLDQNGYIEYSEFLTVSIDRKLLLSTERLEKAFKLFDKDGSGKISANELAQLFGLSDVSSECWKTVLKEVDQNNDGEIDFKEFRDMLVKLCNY

Chain of Protein kinase 7 (PK7), Plasmodium falciparum 3D7 (PF3D7_0213400) (Q7YTF7 1-343): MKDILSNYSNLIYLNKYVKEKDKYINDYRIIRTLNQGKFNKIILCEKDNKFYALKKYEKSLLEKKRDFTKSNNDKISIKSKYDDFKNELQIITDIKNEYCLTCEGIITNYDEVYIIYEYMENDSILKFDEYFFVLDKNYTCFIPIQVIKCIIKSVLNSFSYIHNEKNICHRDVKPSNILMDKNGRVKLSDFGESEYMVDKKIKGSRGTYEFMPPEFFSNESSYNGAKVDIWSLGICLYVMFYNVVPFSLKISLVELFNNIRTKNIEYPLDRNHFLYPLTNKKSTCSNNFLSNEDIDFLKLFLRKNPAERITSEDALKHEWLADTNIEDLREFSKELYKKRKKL
Chain of Plasmodium falciparum protein kinase 6 (PK6, PF3D7_1337100) (Q8IDW1 1-305): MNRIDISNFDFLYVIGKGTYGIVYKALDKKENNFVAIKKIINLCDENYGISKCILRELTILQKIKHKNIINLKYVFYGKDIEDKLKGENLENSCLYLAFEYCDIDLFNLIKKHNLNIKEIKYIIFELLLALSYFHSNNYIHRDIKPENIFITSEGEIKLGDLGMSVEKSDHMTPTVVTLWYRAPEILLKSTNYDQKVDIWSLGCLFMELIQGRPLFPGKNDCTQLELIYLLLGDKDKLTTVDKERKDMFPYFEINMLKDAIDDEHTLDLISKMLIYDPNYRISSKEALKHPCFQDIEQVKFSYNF
Chain of L-lactate dehydrogenase (Plasmodium falciparum (isolate CDC / Honduras)) (Q27743 whole entry, looked up): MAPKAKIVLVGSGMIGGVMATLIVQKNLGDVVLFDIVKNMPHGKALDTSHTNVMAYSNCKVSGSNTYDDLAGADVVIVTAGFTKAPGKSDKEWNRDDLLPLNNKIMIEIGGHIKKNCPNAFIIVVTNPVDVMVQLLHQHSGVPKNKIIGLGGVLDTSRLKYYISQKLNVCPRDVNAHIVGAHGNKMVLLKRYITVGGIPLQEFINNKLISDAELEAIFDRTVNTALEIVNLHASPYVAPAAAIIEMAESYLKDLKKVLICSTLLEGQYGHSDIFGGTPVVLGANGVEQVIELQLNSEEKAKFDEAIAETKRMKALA
Chain of Calcium-dependent protein kinase 1 (Plasmodium falciparum (isolate 3D7)) (P62344 whole entry, looked up): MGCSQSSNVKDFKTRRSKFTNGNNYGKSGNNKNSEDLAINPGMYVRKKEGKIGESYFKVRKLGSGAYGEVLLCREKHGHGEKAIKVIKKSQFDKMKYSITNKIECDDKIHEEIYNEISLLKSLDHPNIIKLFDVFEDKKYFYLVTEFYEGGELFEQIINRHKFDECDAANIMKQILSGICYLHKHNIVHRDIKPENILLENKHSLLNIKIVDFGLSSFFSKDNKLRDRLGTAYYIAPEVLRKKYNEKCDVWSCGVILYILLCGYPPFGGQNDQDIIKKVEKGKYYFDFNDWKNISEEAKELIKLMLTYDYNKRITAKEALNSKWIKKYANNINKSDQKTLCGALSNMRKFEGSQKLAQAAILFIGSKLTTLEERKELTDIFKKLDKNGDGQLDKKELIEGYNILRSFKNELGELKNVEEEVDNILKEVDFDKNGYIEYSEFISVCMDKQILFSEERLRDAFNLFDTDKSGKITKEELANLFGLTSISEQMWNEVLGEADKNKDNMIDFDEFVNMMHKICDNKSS

With `CCc1nnc2sc(-c3cccc(NC(=O)c4ccc(OC)c(Cl)c4)c3)nn12`, the growth inhibition in test [1] was 55% (active); in test [4] it was 92% (active). The values for the inhibition in test [2] and in test [3] were 3% and -2%, respectively. In addition, the outcome in test [5], in test [6], in test [7] and in test [8] was inactive.
Regarding `CNC(=O)c1cnc(Nc2ccc(N3CCOCC3)cc2)nc1Nc1cccc(O)c1`, the values for the growth inhibition in test [1] and in test [4] were 78% (active) and 90% (active), respectively. Further, the inhibition (in general, the drop in the measured response relative to a control, in per cent) was 23% in test [2] and -2% in test [3]. Also, the result in test [5], in test [6], in test [7] and in test [8] was inactive.
`Oc1ccc(CCNc2nc(NCCCOc3cccc(CN4CCCCC4)c3Cl)nc(N3CCNCC3)n2)cc1`: the growth inhibition was 22% in test [1] and 102% (active) in test [4]. In addition, the inhibition is 26% in test [2] and 5% in test [3]. The result in test [5], in test [6], in test [7] and in test [8] was inactive.
As to `CC(C)Oc1cccc(-c2ccc(C(=O)NCC3CCCN(Cc4cccc(C(F)(F)F)c4)C3)s2)c1` (configuration not stated), the growth inhibition is 28% in test [1] and 91% (active) in test [4]. Besides, the inhibition in test [2] was 10%; in test [3], -2%. The result in test [5], in test [6], in test [7] and in test [8] was inactive.
With `O=C(c1cc(C(=O)Nc2ccc(F)cc2)c(=O)n(-c2ccc(F)cc2)c1)c1cc(Cl)ccc1O`, the figures for the growth inhibition in test [1] and in test [4] were 98% (active) and 101% (active), respectively. The inhibition in test [2] is 13%; in test [3], -4%. The outcome in test [5], in test [6], in test [7] and in test [8] was inactive.
Regarding `C=CCOc1ccc(CNC2CCN(Cc3ccccc3)CC2)cc1Br`, the results for the growth inhibition in test [1] and in test [4] were 8% and 92% (active), respectively. Moreover, the inhibition in test [2] was 9%; in test [3] it was -2%. Moreover, the result in test [5], in test [6], in test [7] and in test [8] was inactive.
With `Cc1cccc2[nH]c(-c3ccc(-c4ccc(CN5CCN(CC6CCCN(C)C6)CC5)cc4)s3)nc12` (configuration not stated), the figures for the growth inhibition in test [1] and in test [4] were 99% (active) and 101% (active), respectively. Besides, the inhibition in test [2] is 63% (active); in test [3], -3%. Besides, the outcome in test [5], in test [6], in test [7] and in test [8] was inactive.
Take `COc1cc(C2CCN(CCCCNC(=O)c3ccc(NC(=O)c4ccc(Cl)c(Cl)c4)cc3)CC2)ccc1OC(C)C`: the growth inhibition in test [1] is 96% (active); in test [4], 101% (active). For the same molecule, the inhibition was 45% in test [2] and -5% in test [3]. Further, the outcome in test [5], in test [6], in test [7] and in test [8] was inactive.
With `CC(CN1CCN(C)CC1)C(=O)Nc1ccc(-c2ccc(-c3nc4ccccc4[nH]3)cc2)cc1` (configuration not stated), the growth inhibition in test [1] is 87% (active); in test [4] it was 92% (active). Further, the figures for the inhibition in test [2] and in test [3] were 13% and 4%, respectively. The result in test [5], in test [6], in test [7] and in test [8] was inactive.
As to `C=CCN(C(=O)c1ccc(Cl)c([N+](=O)[O-])c1)c1nc(-c2ccccc2)cs1`, the growth inhibition in test [1] is 99% (active); in test [4] it was 100% (active). Further, the values for the inhibition in test [2] and in test [3] were -13% and -6%, respectively. Also, the result in test [5], in test [6], in test [7] and in test [8] was inactive.
For the molecule `CCCc1cn2c3c(cc(C(=O)N[C@@H](Cc4ccccc4)[C@H](O)CNC4CCOCC4)cc13)N(C)S(=O)(=O)CC2`, the growth inhibition in test [1] is 98% (active); in test [4], 99% (active). Also, the inhibition in test [2] was 1%; in test [3] it was 3%. Moreover, the result in test [5], in test [6], in test [7] and in test [8] was inactive.
Turning to `COc1ccccc1CCNc1nc(C)cc(N[C@@H](Cc2ccccc2)C(=O)NCCc2ccccc2)n1`, the growth inhibition in test [1] was 89% (active); in test [4] it was 100% (active). Besides, the inhibition in test [2] is 16%; in test [3], -3%. In addition, the result in test [5], in test [6], in test [7] and in test [8] was inactive.
For `Cc1noc(C)c1-c1ccc2c(Nc3ccccc3C(C)(C)C)c(C(=O)NCc3ccccc3)cnc2c1`, the growth inhibition in test [1] was 89% (active); in test [4], 99% (active). Besides, the values for the inhibition in test [2] and in test [3] were 20% and -1%, respectively. Further, the result in test [5], in test [6], in test [7] and in test [8] was inactive.
For `Cc1ccc(Nc2nc(C)cc(NC3CC3)n2)cc1`, the growth inhibition is 15% in test [1] and 97% (active) in test [4]. Besides, the inhibition was -4% in test [2] and 5% in test [3]. For the same molecule, the outcome in test [5], in test [6], in test [7] and in test [8] was inactive.
On to `Cc1ccc(S(=O)(=O)N(C)c2ccccc2C(=O)Nc2ccccc2Oc2ccccc2)cc1`, for which the growth inhibition in test [1] was 90% (active); in test [4], 98% (active). Also, the inhibition was 5% in test [2] and 3% in test [3]. Besides, the outcome in test [5], in test [6], in test [7] and in test [8] was inactive.
Regarding `CC(C)c1ccc(NC(=O)c2ccc(C(=O)NCC3CCN(CC4CCCCC4)CC3)cc2)cc1`, the growth inhibition is 18% in test [1] and 92% (active) in test [4]. The inhibition is 26% in test [2] and -3% in test [3]. The result in test [5], in test [6], in test [7] and in test [8] was inactive.
Turning to `CCc1cn2c3c(cc(C(=O)N[C@@H](Cc4cccc(Cl)c4)[C@H](O)CNC4CCOCC4)cc13)N(C)S(=O)(=O)CC2`, the growth inhibition in test [1] and in test [4] was 98% (active) in each case. Further, the inhibition is 2% in test [2] and -1% in test [3]. The outcome in test [5], in test [6], in test [7] and in test [8] was inactive.
Regarding `Cc1c(-c2cccc(Br)c2)[nH]c2nc(N)nc(N)c12`, the growth inhibition in test [1] was 61% (active); in test [4] it was 100% (active). Also, the inhibition is 8% in test [2] and -4% in test [3]. Moreover, the outcome in test [5], in test [6], in test [7] and in test [8] was inactive.
Regarding `Clc1cccnc1N1CCN(c2ncccc2Cl)CC1`, the growth inhibition is 0% in test [1] and 97% (active) in test [4]. Besides, the inhibition in test [2] was 2%; in test [3], 4%. Moreover, the result in test [5], in test [6], in test [7] and in test [8] was inactive.
